Here are results for 31 compounds from PubChem BioAssay (NCATS).

Several values for one entry are separate records, joined by “and”; a condition that tells them apart may be missing. Equal entries are not always repeated. Inconclusive results are not listed. Activity calls are given as the source filed them. Unless noted, calls come from the whole dose curve; as a rule, active = well fitted curve in the direction sought with a large enough effect; inconclusive = small, poorly fitted or top-dose-only effect, or another doubt; inactive = no such curve, though single readings can be large; an effect the other way counts as inactive or inconclusive.

A short description of assay [1]: qHTS Assay for Identifying Gametocytocidal Compounds (AID 743244).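 For max response: % is set by controls: 0 for no effect and ±100 for the full control effect; actives lower the fluorescent signal which means gametocytes are killed.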 Note: potency is the fitted concentration of half-maximal effect. Conditions: P. falciparum 3D7 stage III-V gametocytes, alamarBlue, 72 h; max response: stronger effect = lower value. The method in brief:
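Fluorescence at Ex 525/Em 598 nm, recorded 24 h after alamarBlue addition, reports residual metabolic activity of 3D7 gametocytes (stages III–V) following 72 h compound exposure at 37 °C, 5% CO2.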
On the technique in general: Quantitative high-throughput screening tests each substance at several concentrations.

Assay [2] can be described thus: qHTS profiling for inhibitors of Plasmodium falciparum (3D7) proliferation (AID 743322; call rule not given here;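 note: infected erythrocytes exposed to compound for 72 h before lysis; 100% = DMSO vehicle wells and 0% = 0.29 µM artemisinin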). Conditions: P. falciparum 3D7 proliferation; at 28.7 µM (top of the series) unless noted. The essentials: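 Parasite DNA was quantified by SYBR Green I fluorescence (ex 485, em 535 nm) after overnight lysis in saponin/Triton buffer at room temperature. Cultures at 0.3% parasitemia and 2.5% hematocrit were first exposed to compound for 72 h at 37 C; signals were normalised to artemisinin (0.29 uM) and vehicle wells.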

For assay [3], the target named is T1, Hexokinase-4 (Homo sapiens) + Glucokinase regulatory protein (Homo sapiens) (UniProt P35557+Q14397). Briefly: qHTS assay for inhibitors of recombinant human GCK-GKRP interaction: Diaphorase-coupled assay (AID 743205). Particulars: G6PDH/diaphorase resorufin fluorescence; series mostly up to 57.5 µM. The method in brief: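 Signal derives from resorufin generated by diaphorase, linked to GCK turnover of glucose (5 mM) and ATP (0.4 mM). Enzyme complex was added after a 20-minute compound preincubation and monitored for 30 minutes.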

The target of assay [4] is T1, Hexokinase-4 (Homo sapiens) + Glucokinase regulatory protein (Homo sapiens). Briefly: qHTS assay for inhibitors of recombinant human GCK-GKRP interaction: ADP-Glo assay (AID 743206).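 Note: plate controls were DMSO plus enzyme for no effect and no enzyme for full effect.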 Conditions: ADP-Glo luminescence, 60 min, 0% = vehicle-only wells with enzyme present; series mostly up to 76.9 µM. The method in brief:
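Pin-transferred compounds meet a 15 nM GST-GCK/15 nM FLAG-GKRP/2 uM S6P mix (dispense concentrations). ATP is then added to 0.4 mM final with 5 mM glucose, and the reaction runs 60 min at room temperature. ADP is quantified luminescently.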

Assay [5] has the same target. The experiment in a line: qHTS assay for inhibitors of recombinant human GCK-GKRP interaction: HTRF assay (AID 743207).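 Note: 0% = DMSO with GCK present and -100% = DMSO wells lacking GCK.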 Conditions: recombinant GCK-GKRP HTRF binding, 60 min, with sorbitol-6-phosphate; series mostly up to 57.5 µM. The method in brief:
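Titration screening format: recombinant GST-GCK and FLAG-GKRP at 5 nM, S6P at 2 uM, labelled anti-tag antibodies, 60 min at RT, dual-wavelength HTRF readout.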

Assay [6] can be described thus: qHTS assay for small molecule agonists of the antioxidant response element (ARE) signaling pathway measured by Nrf2-dependant transcriptional activity (AID 720636; active = well fitted curve in the direction sought with a large enough effect in the repeat runs; an effect the other way counts as inactive or inconclusive;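 note: HepG2 cells with an ARE-driven luciferase reporter; % of control where 0% means no effect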). Conditions: ARE-luc HepG2, Nrf2 luciferase reporter, 16 h; series mostly up to 92.4 µM. The essentials:
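Cells: ARE-luc HepG2 with Nrf2-responsive luciferase. Medium contained 1% dialyzed FBS. Compound exposure lasted 16 hr at 37 C and 5% CO2, followed by ONE-Glo luciferase detection.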

Assay [7] is described as follows: qHTS assay for small molecule antagonists of the retinoid-related orphan receptor gamma (ROR-gamma) signaling pathway - cell viability counter screen (AID 720652; active = well fitted curve in the direction sought with a large enough effect in the repeat runs; an effect the other way counts as inactive or inconclusive;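 note: CHO reporter cells with doxycycline-induced ROR-gamma expression; compound exposure lasted 16 hr before ATP read; % is set by controls: 0 for no effect and ±100 for the full control effect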). Conditions: RORgamma reporter cell line viability counter screen; series mostly up to 92.2 µM. The method in brief: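 Steps: seed CHO cells bearing TET-inducible ROR and ROR response element-luciferase; rest 5 hr at 37 C; add compound, then doxycycline; incubate 16 hr; add CellTiter-Glo and read luminescence as ATP-based viability.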

The nature of assay [8]: qHTS assay for small molecule agonists of the antioxidant response element (ARE) signaling pathway measured by Nrf2-dependant transcriptional activity - cell viability counter screen (AID 720653; active = well fitted curve in the direction sought with a large enough effect in the repeat runs; an effect the other way counts as inactive or inconclusive; note: % is set by controls: 0 for no effect and ±100 for the full control effect). Particulars: ARE-bla HepG2 viability, CellTiter-Glo ATP luminescence, 16 h; stronger effect = lower value. The method in brief: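 Cytotoxicity counter screen: intracellular ATP quantified by CellTiter-Glo luminescence in the same ARE-bla HepG2 plates, after 16 h compound exposure and a 2 h beta-lactamase substrate step.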

Assay [9] is described as follows: qHTS assay for cell viability of HEK293 cells (AID 743288). Note: % is set by controls: 0 for no effect and ±100 for the full control effect; nearly all actives have a fitted effect of over 50% in size. Particulars: ATP luminescence (CellTiter-Glo), 18 h, stronger effect = lower value. The essentials:
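HEK293, 18 h, 37 C, ATP luminescence. Cells at 2,000/well were allowed at least 5 h to settle before dosing; CellTiter-Glo developed 30 min at RT.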

Assay [10] can be described thus: qHTS assay for cell viability of the p53RE-bla HCT-116 cell line (AID 743292). Note: % is set by controls: 0 for no effect and ±100 for the full control effect; nearly all actives have a fitted effect of over 55% in size. Particulars: p53RE-bla HCT-116 viability, ATP luminescence, 16 h; series mostly up to 95 µM. The method in brief: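 HCT-116 p53RE-bla cells seeded 4,000/well; 5 h at 37 C; compound (DMSO) added; 16 h at 37 C; CellTiter-Glo added, 30 min RT; luminescence read.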

T1 sequence (P35557 whole entry, looked up): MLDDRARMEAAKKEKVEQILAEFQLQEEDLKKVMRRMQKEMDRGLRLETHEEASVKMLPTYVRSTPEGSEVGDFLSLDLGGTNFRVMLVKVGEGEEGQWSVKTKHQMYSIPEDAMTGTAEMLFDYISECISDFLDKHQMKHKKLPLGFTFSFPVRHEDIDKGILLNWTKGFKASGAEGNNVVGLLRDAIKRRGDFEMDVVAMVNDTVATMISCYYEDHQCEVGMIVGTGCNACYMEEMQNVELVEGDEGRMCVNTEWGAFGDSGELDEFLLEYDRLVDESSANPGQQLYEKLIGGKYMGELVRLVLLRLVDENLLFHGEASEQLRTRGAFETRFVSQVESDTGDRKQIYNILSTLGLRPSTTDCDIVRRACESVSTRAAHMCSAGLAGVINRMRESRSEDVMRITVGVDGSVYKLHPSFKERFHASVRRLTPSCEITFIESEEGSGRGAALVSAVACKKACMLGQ
T1 sequence (Q14397 whole entry, looked up): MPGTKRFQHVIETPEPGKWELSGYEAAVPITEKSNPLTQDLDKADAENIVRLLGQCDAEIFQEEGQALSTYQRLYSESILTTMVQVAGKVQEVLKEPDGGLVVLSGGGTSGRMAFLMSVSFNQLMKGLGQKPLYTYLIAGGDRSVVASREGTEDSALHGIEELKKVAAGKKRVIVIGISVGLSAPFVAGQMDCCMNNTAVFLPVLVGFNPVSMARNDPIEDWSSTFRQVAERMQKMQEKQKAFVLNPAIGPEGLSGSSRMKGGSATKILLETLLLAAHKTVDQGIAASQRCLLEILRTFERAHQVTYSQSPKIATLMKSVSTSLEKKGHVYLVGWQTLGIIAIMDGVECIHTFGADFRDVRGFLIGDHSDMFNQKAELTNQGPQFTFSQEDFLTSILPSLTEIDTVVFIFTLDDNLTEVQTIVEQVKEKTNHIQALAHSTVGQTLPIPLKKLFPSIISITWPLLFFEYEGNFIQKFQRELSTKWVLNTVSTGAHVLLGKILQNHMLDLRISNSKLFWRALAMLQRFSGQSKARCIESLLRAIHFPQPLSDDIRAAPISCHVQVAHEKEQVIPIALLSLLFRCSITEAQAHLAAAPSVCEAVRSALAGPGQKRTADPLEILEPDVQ

Turning to `CO[C@H]1O[C@@H]2O[C@@]3(C)CC[C@@H]4[C@@H](C)CC[C@@H]([C@H]1C)[C@@]24OO3`, the Potency in assay [1] was 11.8 nM (active).
As for `C[C@@H](O[C@H]1OCCN(Cc2n[nH]c(=O)[nH]2)[C@@H]1c1ccc(F)cc1)c1cc(C(F)(F)F)cc(C(F)(F)F)c1`, in assay [2], the remaining parasite growth % (stronger effect = lower value) is 16.5%.
As for `CC(C)CNc1ccnc(NCc2csc(-c3ccccc3)n2)n1`, in assay [2], the remaining parasite growth % (stronger effect = lower value) was 3.03%.
Regarding `COc1cc2c(cc1OC)CC(=O)N(CCCN(C)C[C@H]1Cc3cc(OC)c(OC)cc31)CC2`, in assay [1], the max response is -6.61% (inactive). For the same compound, in [2], the remaining parasite growth % (stronger effect = lower value) is 105%.
On to `Cc1cccc(Nc2nc(N[C@@H]3CCCC[C@H]3N)ncc2C(N)=O)c1`, for which the Potency in assay [1] was 9350 nM (active). For the same compound, the remaining parasite growth % (stronger effect = lower value) in assay [2] came out at 0.221%.
`CC[C@H](C)C(=O)O[C@H]1C[C@H](O)C=C2C=C[C@H](C)[C@H](CC[C@@H](O)C[C@@H](O)CC(=O)O)[C@H]21`: the max response in assay [1] was -1.33% (inactive).
Turning to `O=C1CN2Cc3c(ccc(Cl)c3Cl)N=C2N1`, the remaining parasite growth % (stronger effect = lower value) in [2] came out at 87%.
For `CC(C)n1c(C=C[C@H](O)C[C@H](O)CC(=O)O)c(-c2ccc(F)cc2)c2ccccc21`, in assay [1], the max response is -4.13% (inactive).
For the compound `COC(=O)Nc1ccc(-c2nc(N3CCOCC3)c3cnn(C4CCN(C(=O)OC)CC4)c3n2)cc1`, the remaining parasite growth % (stronger effect = lower value) in assay [2] was 3.29%.
For the compound `CCC(=O)N1CCN(c2ccc(-n3c(=O)ccc4cnc5ccc(-c6cnc7ccccc7c6)cc5c43)cc2C(F)(F)F)CC1`, the remaining parasite growth % (stronger effect = lower value) in [2] was 4.73%.
Take `CNC(=O)c1cc(COc2nnc(Nc3ccc(Cl)cc3)c3ccoc23)ccn1`: in assay [1], the max response was 13% (inactive). For the same compound, the remaining parasite growth % (stronger effect = lower value) in assay [2] stood at 54.7%.
On to `COc1cccc(OC)c1-c1cc(C(=O)NC2(C(=O)O)C3CC4CC(C3)CC2C4)nn1-c1ccnc2cc(Cl)ccc12` (stereo not given), for which the max response in assay [1] is 42.4% (inactive). The remaining parasite growth % (stronger effect = lower value) in assay [2] came to 23.7%.
In the case of `COc1ccc(CCN(C)CCCOc2ccc(S(=O)(=O)c3[nH]c4ccccc4c3C(C)C)cc2)cc1OC`, the remaining parasite growth % (stronger effect = lower value) in [2] is -1%.
As for `CN(C)CCCNC(=O)c1ccc(-c2cc(O)c3ncccc3c2)cc1`, in assay [1], the Potency was 2960 nM (active). Besides, the remaining parasite growth % (stronger effect = lower value) in assay [2] was determined as 3.59%.
As for `NC(=O)c1ccc(N(C(N)=O)c2c(F)cccc2F)nc1-c1ccc(F)cc1F`, the max response in [1] was 15.2% (inactive). Also, the remaining parasite growth % (stronger effect = lower value) in [2] stood at 84.7%.
The corresponding values for `CC(C)C[C@H](NC(=O)c1cc2ccccc2s1)C(=O)N1CCN(C(=O)[C@H](CO)NS(=O)(=O)c2ccc(Cl)cc2Cl)CC1` are 4.85% (inactive) and 17.9%.
Take `N#Cc1c(N(CC(=O)O)CC(=O)O)sc(C(=O)O)c1CC(=O)O`: the max response in assay [1] is -8.64% (inactive).
In the case of `CCNC(=O)c1noc(-c2cc(C(C)C)c(O)cc2O)c1-c1ccc(CN2CCOCC2)cc1`, the remaining parasite growth % (stronger effect = lower value) in [2] came to 0.155%.
In the case of `CN(C)CC[C@H](CSc1ccccc1)Nc1ccc(S(=O)(=O)NC(=O)c2ccc(N3CCN(Cc4ccccc4-c4ccc(Cl)cc4)CC3)cc2)cc1[N+](=O)[O-]`, the remaining parasite growth % (stronger effect = lower value) in assay [2] is 11.6%.
`C[C@H]1O[C@@H](n2cc(F)c(=O)[nH]c2=O)[C@H](O)[C@H]1O`: the result in [3], in [4] and in [5] was inactive.
With `CCCCCCCCCCCCCC(=O)N[C@H](CO)[C@H](O)c1ccc([N+](=O)[O-])cc1`, the remaining parasite growth % (stronger effect = lower value) in assay [2] was 90.4%.
On to `C=CCc1cccc(C=NNC(=O)CN2CCN(Cc3ccccc3)CC2)c1O`, for which the outcome in assay [3], in [4] and in assay [5] was inactive.
With `CN(C)CCN(C)C(=O)c1ccc(NC(=O)Nc2ccc(-c3nc(N4CCOCC4)c4ccn(CC(F)(F)F)c4n3)cc2)cc1`, the remaining parasite growth % (stronger effect = lower value) in [2] is -0.909%.
On to `C[C@@H]1C[C@H]2[C@@H]3CCC4=CC(=O)C=C[C@]4(C)[C@@]3(F)[C@@H](O)C[C@]2(C)[C@@]1(O)C(=O)CO`, for which the compound was classed as inactive in assay [6], in [7] and in assay [10]. For the same compound, the max response was -1.58% (inactive) and -7.2% (inactive) in [8]; -1.33% (inactive) and -8.25% (inactive) in [9].
Regarding `COc1ccnc(CS(=O)c2nc3ccc(OC(F)F)cc3[nH]2)c1OC` (stereo not given), in [1], the max response was 7.9% (inactive).
As to `CCCCc1ccc(NS(=O)(=O)c2ccc(C)c(C(=O)N3CCN(c4cccc(C)c4C)CC3)c2)cc1`, in [2], the remaining parasite growth % (stronger effect = lower value) amounted to 37.4%.
For the compound `COc1nc(C)cnc1NS(=O)(=O)c1cccnc1-c1ccc(-c2nnco2)cc1`, the max response in assay [1] is 18.4% (inactive). The remaining parasite growth % (stronger effect = lower value) in assay [2] worked out at 63.7%.
Regarding `CCC=CC[C@H]1C(=O)CC[C@@H]1CC(=O)OC`, the max response in assay [1] was 12% (inactive). Further, in assay [2], the remaining parasite growth % (stronger effect = lower value) came to 94.5%.
Take `COc1cc2nccc(Oc3ccc(NC(=O)Nc4cc(C)on4)c(Cl)c3)c2cc1OC`: the max response in assay [1] was 19.1% (inactive). Further, in assay [2], the remaining parasite growth % (stronger effect = lower value) stood at 62.8%.
Regarding `Cc1cc2c(cc1C1(c3ccc(C(=O)O)cn3)CC1)C(C)(C)CCC2(C)C`, in [2], the remaining parasite growth % (stronger effect = lower value) is 101%.
In the case of `CN1C(=O)C(Cc2c[nH]c3ccccc23)NC1=S` (stereo not given), the max response in assay [1] is 15.9% (inactive). The remaining parasite growth % (stronger effect = lower value) in [2] was determined as 109%.
